Luc counter: Kinase-Glo luciferase inhibition (counter-screen); hit rate 0.28% among 200,000; Kinase-Glo luciferase, ATP luminescence, 8 min; Potency, µM (highest dose often 38.3 µM), most hits filed as inhibitors; Q27757; also: nearly all actives have a fitted effect of over 60% in size
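Substrate mix (final 50 mM imidazole pH 7.2, 50 mM KCl, 7 mM MgCl2, 10 uM ATP, 0.01% Tween 20, 0.05% BSA) plus pin-tool compound, then Kinase-Glo detection mix; 8 min ambient, luminescence read.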
SMN2 splice enh: enhancers of SMN2 splice variant expression; Potency, µM (doses to about 46.1 µM), hits mostly activators; HEK293 SMN2-luciferase splicing reporter, luminescence, 30-36 h; hit rate 2.8% among 210,000; AID 1458; also: nearly all actives have a fitted effect of over 55% in size
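HEK293 cells carry an SMN2 minigene-luciferase reporter in which exon 7 inclusion puts luciferase in frame. Cells were seeded at 2000 cells/well, attached for 10-12 hours, then exposed to compounds for 30-36 hours at 37C before ONE-Glo luminescence.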
Rab9 promoter act: activators of Rab9 promoter; Huh7 Rab9 promoter-luciferase reporter, luminescence, 24 h; Potency, µM (top dose mostly 9.22 µM), actives largely listed as activators; hit rate 2.8% among 320,000; also: nearly all actives have a fitted effect of over 60% in size
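Stable Rab9-luc Huh7, 1500 cells/well, 2 h settle; cmpd in DMSO, 24 h, 37 °C/5% CO2; luciferase reagent 10 min RT; luminescence.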
FLuc counter: counter-screen for miR-21 project: firefly luciferase inhibitors or activators | AID 588342 | hit rate 6.9% among 360,000 | Potency, µM (top dose mostly 57.5 µM), hits mostly inhibitors | P08659 | purified FLuc, Km substrates, luminescence inhibition; also: nearly all actives have a fitted effect of over 55% in size
Target sequence (P08659 whole entry, looked up): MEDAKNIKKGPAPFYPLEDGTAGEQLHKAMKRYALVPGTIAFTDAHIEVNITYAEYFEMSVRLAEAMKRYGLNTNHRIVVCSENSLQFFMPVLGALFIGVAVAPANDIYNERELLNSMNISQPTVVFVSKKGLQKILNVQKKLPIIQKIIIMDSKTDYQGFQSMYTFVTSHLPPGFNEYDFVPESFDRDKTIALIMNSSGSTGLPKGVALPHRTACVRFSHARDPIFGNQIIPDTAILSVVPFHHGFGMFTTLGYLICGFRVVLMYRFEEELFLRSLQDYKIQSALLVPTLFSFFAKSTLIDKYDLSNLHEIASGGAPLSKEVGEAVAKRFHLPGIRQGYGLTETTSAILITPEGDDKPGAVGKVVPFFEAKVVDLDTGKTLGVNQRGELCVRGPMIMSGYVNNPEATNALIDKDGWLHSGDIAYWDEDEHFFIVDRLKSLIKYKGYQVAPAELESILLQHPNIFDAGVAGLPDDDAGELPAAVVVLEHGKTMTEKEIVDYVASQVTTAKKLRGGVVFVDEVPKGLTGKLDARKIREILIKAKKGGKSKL
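Purified P. pyralis luciferase, 10 nM final, with Km-level 10 uM D-luciferin and 10 uM ATP in 50 mM Tris acetate pH 7.5, 10 mM Mg acetate, 0.01% Tween-20, 0.05% BSA; 6-point qHTS titration about 60 µM downward; luminescence read.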
NPC1 prom act: activators of NPC1 promoter. hit rate 2.4% among 320,000. Huh7 NPC1 promoter luciferase reporter, 24 h. AID 485313. Potency, µM (top dose mostly 9.22 µM), actives largely listed as activators; also: nearly all actives have a fitted effect of over 60% in size
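Quantitative HTS used a cell-based reporter: Huh7 cells stably bearing the NPC1 promoter upstream of luciferase were treated with compounds for 24 h, and promoter activation was read as luminescence.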
Of the large screens only hits and unclear results are named; the others gave an inactive call; ! = not active in a repeat. Shown are actives, neighbours in structure and some others; about 7.3% of the full set was active somewhere. Calls follow the shape of the dose curve; as a rule, active = well fitted curve in the direction sought with a large enough effect; inconclusive = small, poorly fitted or top-dose-only effect, or another doubt; inactive = no such curve, though single readings can be large; an effect the other way counts as inactive or inconclusive.

O=C(CCNC(=O)c1ccc([N+](=O)[O-])cc1)NCCC1=CCCCC1	none (no result: Luc counter, SMN2 splice enh)
CCOC(=O)c1c(S(=O)(=O)N2CCCC(C(=O)N3CCN(c4cc(C)ccc4C)CC3)C2)c(C)n(C)c1C (centres undefined)	none (no result: Luc counter, SMN2 splice enh, Rab9 promoter act, NPC1 prom act)
O=C(/C=C/c1ccccc1)c1ccccc1	FLuc counter 2.39µM
CC(C)COc1cccc(-c2cc(C(=O)N/N=C/c3ccncc3)c3ccccc3n2)c1	FLuc counter 0.95µM (no result: Luc counter, SMN2 splice enh)
CC(=O)c1ccc(NC(=O)c2cccs2)cc1	Luc counter inconclusive, SMN2 splice enh 10µM, Rab9 promoter act 2.24µM, FLuc counter 15.1µM, NPC1 prom act 2.82µM
Cn1cc(C=C2C(=O)OC3(CCCCC3)OC2=O)c2ccccc21	none (no result: Luc counter, SMN2 splice enh)
CC(=O)Oc1ccc2cc(-c3nc4ccccc4n3C)c(=O)oc2c1	SMN2 splice enh inconclusive, Rab9 promoter act 2.8µM, FLuc counter inconclusive, NPC1 prom act inconclusive
Cn1c(-c2cc3ccc(OC(=O)C(C)(C)C)cc3oc2=O)nc2ccccc21	SMN2 splice enh inconclusive, Rab9 promoter act inconclusive, FLuc counter inconclusive, NPC1 prom act inconclusive
O=C1N=C(N2CCOCC2)S/C1=C1\C(=O)N(Cc2ccccc2)c2ccccc21	Rab9 promoter act 1.58µM, FLuc counter 0.675µM, NPC1 prom act 2.82µM
CCN(CC)c1ccc(NC(=O)c2ccco2)cc1	SMN2 splice enh 3.2µM, Rab9 promoter act inconclusive, FLuc counter 3µM, NPC1 prom act 1.6µM
COC(=O)c1cc(NC(=O)c2cc3ccccc3o2)cc(C(=O)OC)c1	FLuc counter inconclusive (no result: Luc counter, SMN2 splice enh)
CCOc1ccc(/C=C/C(=O)c2ccc(-c3ccccc3)cc2)cc1	none
CCN(C(=O)CN1C(=O)c2ccccc2Sc2ccc(C(=O)OC)cc21)c1cccc(C)c1	none (no result: Luc counter, SMN2 splice enh, Rab9 promoter act, NPC1 prom act)
Cc1ccccc1NC(=O)C1Cc2ccccc2CN1C(=O)c1ccco1 (centres undefined)	Rab9 promoter act inconclusive, FLuc counter inconclusive, NPC1 prom act 2.8µM (no result: Luc counter, SMN2 splice enh)
COc1ccc2oc(=O)c(-c3nc(-c4ccc(C)c(C)c4)cs3)cc2c1	none (no result: Luc counter, SMN2 splice enh, Rab9 promoter act, NPC1 prom act)
O=S(=O)(c1ccc(Cl)cc1Cl)n1ccnc1	none (no result: Luc counter, Rab9 promoter act, NPC1 prom act)
O=C(NCCc1ccccc1)c1ccc(CSc2nc3cccnc3n2Cc2ccc(F)cc2)cc1	none (no result: Luc counter, SMN2 splice enh, Rab9 promoter act, NPC1 prom act)
CCOc1ccc(NS(=O)(=O)c2ccc3[nH]cc(C(=O)NCC4CCCO4)c(=O)c3c2)cc1 (centres undefined)	FLuc counter 27µM!, NPC1 prom act inconclusive
Fc1ccccc1NC(=S)NCCc1cccc(Cl)c1	Rab9 promoter act inconclusive, FLuc counter 24µM, NPC1 prom act inconclusive (no result: Luc counter, SMN2 splice enh)
Cc1cc(OCC(=O)Nc2ccncc2)c(C)cc1Br	FLuc counter inconclusive
O=C(O)c1ccccc1-c1ccccc1C(=O)Nc1ccc(F)cc1	none (no result: Luc counter, SMN2 splice enh)
CC(C)(C)c1ccc(C(=O)NCC(=O)OCC(=O)Nc2ccc3c(c2)OCCO3)cc1	FLuc counter 3.4µM
COc1ccc(-n2cc(-c3ccccc3)nc2SC)cc1	SMN2 splice enh 20µM, Rab9 promoter act inconclusive, FLuc counter 13µM, NPC1 prom act inconclusive
c1csc(-c2ncc3ccccn23)c1	FLuc counter inconclusive
CC1CCc2nn(CC(=O)Nc3cccc(C(F)(F)F)c3)c(=O)cc2C1 (centres undefined)	none (no result: Luc counter, SMN2 splice enh, Rab9 promoter act, NPC1 prom act)
O=C(O)c1cc(S(=O)(=O)Nc2cccc(F)c2)ccc1Cl	none (no result: SMN2 splice enh, Rab9 promoter act, FLuc counter, NPC1 prom act)
COc1ccc(-c2cc(C)no2)cc1S(=O)(=O)Nc1cccc(C(F)(F)F)c1	none (no result: Luc counter, SMN2 splice enh, Rab9 promoter act, NPC1 prom act)
N#Cc1ccc(/C=C/C(=O)c2ccccc2)cc1	FLuc counter 5.36µM (no result: Luc counter, SMN2 splice enh)
CCOC(=O)c1ccc(NC(=O)N2CCCCCC2)cc1	Rab9 promoter act 1.8µM, FLuc counter 8.5µM, NPC1 prom act 1.1µM (no result: Luc counter, SMN2 splice enh)
O=C(NCCCCCCNC(=O)c1cccs1)c1cccs1	none (no result: SMN2 splice enh)
O=C(CNC(=O)c1cccs1)OCc1ccc(Br)cc1	none (no result: Luc counter, SMN2 splice enh)
CCCCn1cnc2c(sc3nc4c(cc32)CSC(C)(C)C4)c1=O	SMN2 splice enh 4µM, Rab9 promoter act 1.1µM, FLuc counter 1.1µM, NPC1 prom act 0.63µM
N/C(=N\OC(=O)/C=C/c1ccccc1)c1ccccc1	Luc counter inconclusive, Rab9 promoter act inconclusive, FLuc counter 1.51µM, NPC1 prom act inconclusive (no result: SMN2 splice enh)
COc1ccc(CCNC(=O)c2ccc(CN3CCOCC3)cc2)cc1	FLuc counter inconclusive
CC(=O)Nc1ccc(C2=NNC(=NCC3CCCO3)SC2)cc1 (centres undefined)	none (no result: Luc counter, SMN2 splice enh)
O=C(NCc1ccc(Cl)cc1)c1ccc(CSc2nc3ccncc3[nH]2)cc1	none (no result: Luc counter, SMN2 splice enh)
O=C1Nc2ccccc2C1=Nc1ccc(F)cc1	none (no result: Luc counter, SMN2 splice enh)
COC(=O)Cc1ccc(NC(=O)c2ccccc2Br)cc1	FLuc counter 16.9µM
CCOC(=O)c1ccc(NC(=S)NC(=O)C2CCCC2)cc1	none (no result: Luc counter, SMN2 splice enh)
CN(CC(=O)Nc1ccc2c(c1)CCC2)CC(=O)Nc1ccccc1Br	none
Cc1nc2sc(C)c(C)c2c(=O)o1	none
COc1ccccc1Nc1nc2c(s1)CCC2	FLuc counter 15µM
O=C(Nc1ccc(Cl)cc1)Nc1cccc(C(=O)O)c1	Rab9 promoter act 0.25µM, FLuc counter 0.067µM, NPC1 prom act 0.089µM (no result: SMN2 splice enh)
CC(C)OC(=O)c1cc2ccccc2oc1=O	none
O=C1OC2(CCCC2)OC(=O)C1=Cc1c[nH]c2ccccc12	Rab9 promoter act 0.89µM, NPC1 prom act 1.1µM (no result: SMN2 splice enh)
Cc1ccc(C(=O)COC(=O)c2cccc([N+](=O)[O-])c2)s1	FLuc counter 4.8µM (no result: Luc counter, SMN2 splice enh)
O=C(O)c1cc2cc(OCc3ccccc3)ccc2[nH]1	FLuc counter 19µM
CC(=O)n1nc(-c2ccc(C)cc2)nc1NCc1ccco1	SMN2 splice enh inconclusive, Rab9 promoter act 3.5µM, NPC1 prom act 2.5µM

Assay outcomes (PubChem BioAssay)
